# Laboratory results reported in PubChem BioAssay AID624301 (The Scripps Research Institute Molecular Screening Center, 2012).
# The source made the active and inactive calls.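 The calls were made as follows: active = relative activity ratio in the reporter plus Dax-1 wells above 5 or under 0.1 at any tested dose; inactive = ratio stays between 0.1 and 5 at every dose.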
# Experiment: DAX1 repression relief on CAT reporter, dose response, DAX1 inhibitor project, cell-based, CAT activity, absorbance, powder samples (AID 624301)
# Settings: HEK293 Gal4-DAX1 CAT reporter, ELISA absorbance, CAT reporter alone; at 100 µM (top of the series)
row,SMILES,"relative activity ratio, higher = derepression"
1,Cn1c(=O)n(C)c2cc(C(=O)Nc3ccc4c(c3)OCO4)ccc21,0.92 (active)
2,Cn1c(=O)n(C)c2cc(C(=O)Nc3ccc4c(c3)OCCO4)ccc21,0.59 (active)
